Test results published in PubChem BioAssay AID504602 (National Center for Advancing Translational Sciences (NCATS), 2011).
Results filed as inconclusive are left out. Unmarked numbers belong to inactive results. Activity calls are given as the source filed them. Calls come from the whole dose curve; as a rule, active = well fitted curve in the direction sought with a large enough effect; inconclusive = small, poorly fitted or top-dose-only effect, or effect the other way, or another doubt; inactive = no such curve, though single readings can be large or run the other way.

assay: Quantitative high throughput screen to test cell viability of anti-malarial compounds targeting the delayed death phenotype; details: HepG2 viability, CellTiter-Glo luminescence, 48 h; series mostly up to 46.1 µM; activity change, negative = cytotoxicity: at the top concentration
From the text: The biochemical processes that make this organelle essential for erythrocytic stage parasites are not well understood. However, antibiotics, such as azithromycin and tetracycline, which target the apicoplast translational machinery, have a potent antimalarial effect. […] We have developed a cell-based assay that measures parasite growth based on the expression of an integrated copy of a firefly luciferase reporter. To detect small molecules that cause this 'delayed death' phenotype, erythrocytes infected with the luciferase-expressing parasites were incubated with compounds for either one or two generations, corresponding to 48 and 96 hours, respectively. Compounds that inhibit parasite growth in the second generation, but not the first, should be enriched in antimalarials that target the apicoplast. Growth inhibition is detected by a decrease in luciferase activity. The goal of this counterscreen is to measure the cytoxoxicity (against HepG2 cell line) of a set of anti-malarial compounds that target the delayed death pheonotype as identified by the qHTS assay that inhibit the development of the apicoplast in the malarial parasite Plasmodium falciparum. NIH Molecular Libraries Probe Production Network [MLPCN] NIH Chemical Genomics Center [NCGC] MLPCN Grant: R21 NS059500 Assay Provider: David Fidock and Eric Ekland, Columbia University
Cells were plated at a density of 2000 cells/well/5uL in 1536 well white tissue culture plate with culture medium. Triplicate plates were prepared. Plates were incubated at 37C, 5% CO2 for 5 hours and then 23nL of compounds and positive control were transferred to the assay plates. Tetraoctylammonium bromide was added as a positive control. Plates were then incubated at 37C, 5% CO2 for 48 hours. 5 uL of CellTitler-Glo buffer was added to each well and then incubated for 30 min at room temperature. Luminescence was measured using ViewLux (1 second, slow, 2X).

SMILES | activity change, negative = cytotoxicity [%] | Potency
C[C@@H]1CN([C@@H](C)CO)C(=O)c2cc(NC(=O)Nc3ccccc3)ccc2O[C@@H](C)CCCCO[C@H]1CN(C)Cc1ccc(C(F)(F)F)cc1 | 16.6 | –
C[C@@H]1CN([C@@H](C)CO[Si](C)(C)C(C)(C)C)C(=O)c2cc(NC(=O)Nc3ccccc3)ccc2O[C@@H](C)CCCCO[C@H]1CN(C)S(=O)(=O)c1ccc(F)cc1 | -14.3 | –
C[C@@H]1CN([C@@H](C)COC(=O)c2ccccc2)C(=O)c2cc(NC(=O)Nc3ccccc3)ccc2O[C@@H](C)CCCCO[C@H]1CN(C)S(=O)(=O)c1ccc(F)cc1 | 3.02 | –
C[C@@H]1CN([C@@H](C)CN=[N+]=[N-])C(=O)c2cc(NC(=O)Nc3ccccc3)ccc2O[C@@H](C)CCCCO[C@H]1CN(C)S(=O)(=O)c1ccc(F)cc1 | -2.67 | –
C=CCOC(=O)N(C)C[C@H]1OCCCC[C@H](C)Oc2ccc(NC(=O)Nc3ccccc3)cc2C(=O)N([C@@H](C)CO[Si](C)(C)C(C)(C)C)C[C@H]1C | -5.42 | –
C[C@@H]1CN([C@@H](C)COC(=O)C(C)(C)C)C(=O)c2cc(NC(=O)Nc3ccccc3)ccc2O[C@@H](C)CCCCO[C@H]1CN(C)S(=O)(=O)c1ccc(F)cc1 | 19.5 | –
Cc1noc(C)c1NC(=O)Nc1ccc2c(c1)C(=O)N(C(C)C)C[C@@H](C)[C@H](CN(C)S(=O)(=O)c1ccc(F)cc1)OCCCC[C@H](C)O2 | 9.18 | –
C[C@@H]1CN([C@@H](C)CO)C(=O)c2cc(Nc3nc4ccccc4o3)ccc2O[C@@H](C)CCCCO[C@H]1CN(C)S(=O)(=O)c1ccc(F)cc1 | 11.4 | –
C=CCOC(=O)N(C)C[C@@H]1OCCCC[C@H](C)Oc2ccc(NC(=O)Nc3ccccc3)cc2C(=O)N([C@@H](C)CO)C[C@H]1C | -17.9 | –
C[C@@H]1CN([C@@H](C)COC(C)(C)C)C(=O)c2cc(NC(=O)Nc3ccccc3)ccc2O[C@@H](C)CCCCO[C@H]1CN(C)S(=O)(=O)c1ccc(F)cc1 | 4.18 | –
Cc1noc(C)c1NC(=O)Nc1ccc2c(c1)C(=O)N([C@@H](C)CO)C[C@@H](C)[C@H](CN(C)S(=O)(=O)c1ccc(F)cc1)OCCCC[C@H](C)O2 | 12.1 | –
C[C@@H]1CN([C@@H](C)CO)C(=O)c2cc(NC(=O)Nc3ccccc3)ccc2O[C@@H](C)CCCCO[C@H]1CN(C)S(=O)(=O)c1cccc(F)c1 | 4.87 | –
C[C@@H]1CN([C@@H](C)CO)C(=O)c2cc(NC(=O)Nc3ccccc3)ccc2O[C@@H](C)C/C=C/CO[C@H]1CN(C)S(=O)(=O)c1ccc(F)cc1 | 4.49 | –
C[C@@H]1CN(CCO)C(=O)c2cc(NC(=O)Nc3ccccc3)ccc2O[C@@H](C)CCCCO[C@H]1CN(C)S(=O)(=O)c1ccc(F)cc1 | -1.25 | –
C[C@@H]1CN([C@@H](C)CO)C(=O)c2cc(NC(=O)Nc3ccccc3)ccc2O[C@@H](C)CCCCO[C@H]1CN(C)C(=O)OC(C)(C)C | -7.33 | –
C[C@@H]1CN([C@@H](C)CO)C(=O)c2cc(NC(=O)Nc3ccccc3)ccc2O[C@@H](C)CCCCO[C@H]1CN(C)S(=O)(=O)c1cccnc1 | 4.77 | –
CC(C)NC(=O)Nc1ccc2c(c1)C(=O)N([C@@H](C)CO)C[C@@H](C)[C@H](CN(C)S(=O)(=O)c1ccc(F)cc1)OCCCC[C@H](C)O2 | 16.9 | –
C[C@@H]1CN(C)C(=O)c2cc(NC(=O)Nc3ccccc3)ccc2O[C@@H](C)CCCCO[C@@H]1CN(C)S(=O)(=O)c1ccc(F)cc1 | 16.5 | –
C[C@@H]1CN([C@@H](C)CO)C(=O)c2cc(NC(=O)Nc3ccccc3)ccc2O[C@@H](C)C/C=C\CO[C@H]1CN(C)S(=O)(=O)c1ccc(F)cc1 | 25.5 | –
C[C@@H]1CN([C@H](C)CO[Si](C)(C)C(C)(C)C)C(=O)c2cc(NC(=O)Nc3ccccc3)ccc2O[C@@H](C)CCCCO[C@H]1CN(C)S(=O)(=O)c1ccc(F)cc1 | -18 | –
C[C@@H]1CN([C@@H](C)CO)C(=O)c2cc(NC(=O)Nc3ccccc3)ccc2O[C@@H](C)CCCCO[C@H]1CN(C)S(=O)(=O)c1ccc(C(F)(F)F)cc1 | -7.97 | –
C[C@@H]1CN([C@@H](C)COC(=O)c2ccccc2)C(=O)c2cc(NC(=O)Nc3ccccc3)ccc2O[C@@H](C)CCCCO[C@H]1CN(C)C(=O)OC(C)(C)C | -7.44 | –
COc1ccc(COC[C@H](C)N2C[C@@H](C)[C@H](CN(C)S(=O)(=O)c3ccc(F)cc3)OCCCC[C@H](C)Oc3ccc(NC(=O)Nc4ccccc4)cc3C2=O)cc1 | -15 | –
C[C@@H]1CN([C@@H](C)CO)C(=O)c2cc(NC(=O)Nc3ccccc3)ccc2O[C@@H](C)CCCCO[C@H]1CN(C)S(=O)(=O)c1ccccc1F | 7.68 | –
C[C@@H]1CN([C@@H](C)CO)C(=O)c2cc(N)ccc2O[C@@H](C)CCCCO[C@H]1CN(C)S(=O)(=O)c1ccc(F)cc1 | 8.01 | –
COCCOC(=O)N(C)C[C@@H]1OCCCC[C@H](C)Oc2ccc(NC(=O)Nc3ccccc3)cc2C(=O)N([C@@H](C)CO)C[C@H]1C | 6.18 | –
C=CCOC(=O)N(C)C[C@@H]1OCCCC[C@H](C)Oc2ccc(NC(=O)Nc3ccccc3)cc2C(=O)N([C@H](C)COC(=O)c2ccccc2)C[C@H]1C | 19.1 | –
COc1ccc(COCCN2C[C@@H](C)[C@H](CN(C)S(=O)(=O)c3ccc(F)cc3)OCCCC[C@H](C)Oc3ccc(NC(=O)Nc4ccccc4)cc3C2=O)cc1 | -2.11 | –
C[C@@H]1CN(CCO[Si](C)(C)C(C)(C)C)C(=O)c2cc(NC(=O)Nc3ccccc3)ccc2O[C@@H](C)CCCCO[C@H]1CN(C)S(=O)(=O)c1ccc(F)cc1 | -5.91 | –
COCOC[C@H](C)N1C[C@@H](C)[C@H](CN(C)S(=O)(=O)c2ccc(F)cc2)OCCCC[C@H](C)Oc2ccc(NC(=O)Nc3ccccc3)cc2C1=O | – | 7.91 µM (active)
